Structures are written as SMILES. Hit rate of the full screen: of about 39,000 compounds, about 500 (1.3%) were called active. The entries come from a sample that favours actives as a whole.

This test concerns S. aureus RN4220. Nature of the test: growth inhibition call (relative growth <= 0.2). The note with it: 50 µM.
With `COc1ccc(NC(=O)Nc2ccc3c(c2)C(=O)N([C@H](C)CO)C[C@H](C)[C@H](CN(C)C(=O)NC(C)C)OCCCC[C@H](C)O3)cc1`, the growth inhibition call is “inactive”. Consider `O=C(CCc1cn(CC(=O)N2CCC3(CC2)C(=O)NCN3c2ccccc2)nn1)NO`, for which the growth inhibition call is “active”.

For the compound `C[C@@H]1O[C@@H](O[C@@H]2[C@@H](O)[C@H](OCCc3ccc(O)c(O)c3)O[C@H](COC(=O)/C=C/c3ccc(O)c(O)c3)[C@H]2O)[C@H](O)[C@H](O)[C@H]1O`, the growth inhibition call was “inactive”. For `Cc1ccccc1[C@@H](c1ncccc1C)N(C)C(=O)C1CCN(CCOc2ccc3ccccc3c2)CC1`, the growth inhibition call is “inactive”.

Consider `COc1ccc(NC(=O)N(C)C[C@@H]2OCCCC[C@@H](C)Oc3ccc(NS(=O)(=O)c4ccccc4)cc3C(=O)N([C@@H](C)CO)C[C@@H]2C)cc1`, for which the growth inhibition call is “inactive”.

With `CC(C)(Sc1cc(C(C)(C)C)c(O)c(C(C)(C)C)c1)Sc1cc(C(C)(C)C)c(O)c(C(C)(C)C)c1`, the growth inhibition call was “inactive”. On to `CC=Cc1ccc2n(c1=O)C[C@@H]1[C@@H](CO)[C@H](C(=O)NC3CCC3)N(S(C)(=O)=O)[C@H]21`, for which the growth inhibition call is “inactive”. For `COC(=O)[C@@H]1CC(=O)O[C@H](C)C/C=C/C=C/[C@H](O)[C@H](C)C[C@H](CC=O)[C@H](O[C@H]2O[C@H](C)[C@@H](O[C@H]3C[C@@](C)(O)[C@@H](OC(=O)CC(C)C)[C@H](C)O3)[C@H](N(C)C)[C@H]2O)[C@H]1OC`, the growth inhibition call was “active”. As for `C[C@H]1CN([C@@H](C)CO)C(=O)c2c(c3ccccc3n2C)-c2ccccc2CO[C@@H]1CN(C)Cc1ccc(C(=O)O)cc1`, the growth inhibition call was “inactive”. `C[C@H](CO)N1C[C@H](C)[C@@H](CN(C)Cc2ccc(Cl)c(Cl)c2)Oc2c(NS(=O)(=O)c3ccccc3)cccc2C1=O`: the growth inhibition call was “inactive”. With `O=C(C[C@@H]1C[C@@H]2c3cc(NC(=O)c4ccc5c(c4)OCO5)ccc3O[C@@H]2[C@H](CO)O1)NCc1ccc(Oc2ccccc2)cc1`, the growth inhibition call is “inactive”. In the case of `O=C1CCC(c2ccc(O)cc2)CC1`, the growth inhibition call is “inactive”. As for `C[C@H](CO)N1C[C@H](C)[C@@H](CN(C)Cc2ccc(-c3ccccc3)cc2)Oc2c(NC(=O)Nc3ccc(C(F)(F)F)cc3)cccc2C1=O`, the growth inhibition call was “inactive”.

For the compound `NC[C@@H]1O[C@H](C23CC4CC(CC(C4)C2)C3)Cc2c1ccc(O)c2O`, the growth inhibition call is “active”. For `Cc1noc(C)c1S(=O)(=O)Nc1cccc2c1O[C@@H](CN(C)S(=O)(=O)c1cccs1)[C@@H](C)CN([C@H](C)CO)C2=O`, the growth inhibition call was “inactive”. As for `C[C@@H]1CN([C@H](C)CO)C(=O)c2cccc(NC(=O)Nc3ccc(F)cc3)c2O[C@H]1CN(C)Cc1ccc(Oc2ccccc2)cc1`, the growth inhibition call is “inactive”.

In the case of `C[C@H](CO)N1C[C@H](C)[C@@H](CN(C)Cc2ccc3c(c2)OCO3)Oc2c(NS(=O)(=O)c3cn(C)cn3)cccc2C1=O`, the growth inhibition call is “inactive”.

Regarding `COCC#Cc1ccc2c(c1)O[C@@H](CN(C)S(=O)(=O)c1ccc(OC)cc1)[C@@H](C)CN([C@H](C)CO)S2(=O)=O`, the growth inhibition call was “inactive”. Take `CN(C)CC#Cc1ccc([C@H]2[C@@H](CO)N3CCCCN(C(=O)CN(C)C)C[C@@H]23)cc1`: the growth inhibition call was “inactive”. In the case of `C[C@H](CO)N1C[C@H](C)[C@@H](CN(C)CC2CC2)Oc2ccc(NS(=O)(=O)c3cccs3)cc2C1=O`, the growth inhibition call is “inactive”. With `COc1ccc(S(=O)(=O)N(C)C[C@@H]2Oc3c(NC(=O)NC(C)C)cccc3C(=O)N([C@H](C)CO)C[C@H]2C)cc1`, the growth inhibition call is “inactive”. For the compound `C[C@H](CO)N1C[C@H](C)[C@H](CN(C)S(C)(=O)=O)Oc2ncc(C#CC(C)(C)O)cc2C1=O`, the growth inhibition call is “inactive”.

With `CCn1cc(C(=O)O)c(=O)c2cnc(N3CCCC3)nc21`, the growth inhibition call was “inactive”.

On to `C[C@H]1CN([C@@H](C)CO)C(=O)CCCn2cc(nn2)CO[C@H]1CN(C)C(=O)Nc1ccc(C(F)(F)F)cc1`, for which the growth inhibition call is “inactive”. Consider `C[C@H]1CN([C@@H](C)CO)S(=O)(=O)c2ccc(C#Cc3ccccc3)cc2O[C@@H]1CN(C)C(=O)CN(C)C`, for which the growth inhibition call is “inactive”. In the case of `O=C1O[C@H](c2ccccc2)[C@H](c2ccccc2)N2[C@H]1[C@@H](C(=O)O)[C@]1(C(=O)Nc3ccc(C#CC4=CCCCC4)cc31)[C@H]2c1ccccc1OCCO`, the growth inhibition call is “active”.

Consider `COc1ccc(CN(C)C[C@H]2Oc3ccc(NC(=O)Cn4cnnn4)cc3C(=O)N([C@@H](C)CO)C[C@H]2C)cc1`, for which the growth inhibition call was “inactive”.

For the compound `C[C@H]1CN([C@@H](C)CO)C(=O)Cc2cc(NS(=O)(=O)c3cn(C)cn3)ccc2O[C@H]1CN(C)C(=O)NC1CCCCC1`, the growth inhibition call was “inactive”. In the case of `CC1=C(C(=O)O)N2C(=O)[C@@H](NC(=O)[C@H](N)C3=CCC=CC3)[C@H]2SC1` it was “inactive”; in that of `COc1ccc2c3c([nH]c2c1)[C@@H](CO)N(Cc1ccc(cc1)Cl)C[C@]13CCN(CC1)Cc1ccccc1`, “inactive”; in that of `CCCNC(=O)N1C[C@H](O)COC[C@H]2O[C@@H](CC(=O)N3CCOCC3)CC[C@@H]21`, “inactive”. Consider `C[C@@H]1CN([C@H](C)CO)C(=O)c2cc(NS(=O)(=O)c3ccccc3)ccc2O[C@@H](C)CCCCO[C@@H]1CN(C)C(=O)c1ccccc1`, for which the growth inhibition call was “inactive”.

For the compound `O=C(N[C@@H](c1ccc(-c2ccccc2)cc1)c1cnccn1)C1CCN(Cc2ccc(Cl)c(Cl)c2)CC1`, the growth inhibition call was “inactive”.

On to `C[C@H](O)C#Cc1ccc2c(c1)O[C@H](CN(C)C(=O)c1ccccc1)[C@@H](C)CN([C@H](C)CO)S2(=O)=O`, for which the growth inhibition call was “inactive”. Take `C[C@@H]1CN([C@H](C)CO)C(=O)Cc2cc(NC(=O)Nc3ccc4c(c3)OCO4)ccc2O[C@H]1CN(C)C(=O)Nc1ccc(C(F)(F)F)cc1`: the growth inhibition call was “inactive”. In the case of `NCCn1cccn1`, the growth inhibition call was “inactive”.

In the case of `C[C@@H]1CN([C@@H](C)CO)C(=O)c2cccc(NC(=O)Nc3ccc(C(F)(F)F)cc3)c2O[C@H]1CN(C)C(=O)Nc1ccc(F)cc1`, the growth inhibition call was “active”.

As to `CO[C@@H](CN(C)C(=O)Nc1ccc(C(F)(F)F)cc1)[C@H](C)CN(Cc1ccccc1Cl)[C@@H](C)CO`, the growth inhibition call was “inactive”. For `CNS(=O)(=O)c1ccc(Cl)c(C(N)=O)c1`, the growth inhibition call was “inactive”.

Take `CO[C@H](CN(C)C(=O)C1CCOCC1)[C@@H](C)CN(C(=O)Nc1ccc(C(F)(F)F)cc1)[C@H](C)CO`: the growth inhibition call was “active”. On to `C[C@H]1CCCCO[C@H](CN(C)C(=O)Nc2ccccc2)[C@@H](C)CN([C@@H](C)CO)C(=O)c2cc(NC(=O)Cc3ccccc3)ccc2O1`, for which the growth inhibition call was “inactive”. With `Cc1ccc(S(=O)(=O)N(C)C[C@@H]2Oc3ccc(NC(=O)CCN4CCOCC4)cc3CC(=O)N([C@@H](C)CO)C[C@@H]2C)cc1`, the growth inhibition call was “inactive”. In the case of `C[C@@H]1CN([C@H](C)CO)C(=O)c2cccc(NC(=O)Nc3ccc(C(F)(F)F)cc3)c2O[C@@H]1CN(C)CC1CCCCC1` it was “active”; in that of `COc1cccc(S(=O)(=O)N(C)C[C@H]2OCc3cnnn3CCCC(=O)N([C@@H](C)CO)C[C@@H]2C)c1`, “inactive”; in that of `O=C(C[C@@H]1CC[C@@H]2[C@H](COC[C@H](O)CN2C(=O)Nc2cccc(Cl)c2)O1)NCc1ccccc1F`, “inactive”. Turning to `Cc1ccc(S(=O)(=O)Nc2ccc3c(c2)C(=O)N([C@H](C)CO)C[C@@H](C)[C@H](CN(C)Cc2ccc(C(F)(F)F)cc2)O3)cc1`, the growth inhibition call was “inactive”. With `COc1ccc(C#Cc2ccc3c(c2)[C@]2(C(=O)N3)[C@H](C(=O)O)[C@H]3C(=O)O[C@H](c4ccccc4)[C@H](c4ccccc4)N3[C@@H]2c2ccc(O)cc2)cc1`, the growth inhibition call is “inactive”.

Take `CN1CCN(c2c(F)cc3c(=O)c(C(=O)O)cn(CCF)c3c2F)CC1`: the growth inhibition call is “active”. `CC(=O)N1[C@@H]2c3ccc(-c4ccccc4)c(=O)n3C[C@H]1[C@H](CO)[C@H]2C(=O)N1CCN(C)CC1`: the growth inhibition call was “inactive”. In the case of `CO[C@@H](CN(C)S(=O)(=O)c1cn(C)cn1)[C@H](C)CN(C(=O)Nc1ccc(C(F)(F)F)cc1)[C@@H](C)CO` it was “active”; in that of `C[C@@H]1CN([C@@H](C)CO)C(=O)c2cc(NS(=O)(=O)c3cccs3)ccc2O[C@H]1CN(C)CC1CC1`, “inactive”. With `COc1cc(Cc2cnc(N)nc2N)cc(OC)c1OC`, the growth inhibition call is “active”. For the compound `C[C@@H]1CCCCO[C@@H](CN(C)C(=O)C2CCCCC2)[C@H](C)CN([C@@H](C)CO)C(=O)c2cc(NC(=O)Nc3cccc4ccccc34)ccc2O1`, the growth inhibition call was “inactive”. For the compound `C[C@@H]1CN([C@H](C)CO)C(=O)c2cc(NC(=O)Nc3cccc4ccccc34)ccc2O[C@H]1CN(C)S(=O)(=O)c1cccs1`, the growth inhibition call is “inactive”.

`O=C(C[C@H]1CC[C@@H]2[C@H](COC[C@@H](O)CN2C(=O)Nc2ccc(Cl)cc2)O1)NC1Cc2ccccc2C1`: the growth inhibition call is “inactive”. As to `O=C(C[C@@H]1CC[C@H]2[C@@H](COC[C@@H](O)CN2C(=O)Nc2cccc(Cl)c2)O1)NCc1ccccc1F`, the growth inhibition call was “inactive”. Take `CCCCc1oc2ccc(NS(C)(=O)=O)cc2c1C(=O)c1ccc(OCCCN(CCCC)CCCC)cc1.Cl`: the growth inhibition call was “inactive”.

For `C[C@@H](NC(=O)COc1ccccc1)C(=O)O`, the growth inhibition call is “inactive”. As for `Cc1noc(C)c1S(=O)(=O)N(C)C[C@H]1OCCCC[C@@H](C)Oc2ccc(NS(C)(=O)=O)cc2C(=O)N([C@@H](C)CO)C[C@H]1C`, the growth inhibition call is “inactive”.

With `COc1cccc2c1C(=O)c1c(O)c3c(c(O)c1C2=O)C[C@@](O)(C(C)=O)C[C@@H]3O[C@H]1C[C@H](N)[C@H](O)[C@H](C)O1`, the growth inhibition call is “active”. Take `CCCNC(=O)N(C)C[C@H]1Oc2cc(-c3ccccc3F)ccc2S(=O)(=O)N([C@@H](C)CO)C[C@H]1C`: the growth inhibition call was “inactive”. With `CC1=C(C(=O)O)N2C(=O)[C@H](NC(=O)[C@@H](N)c3ccccc3)[C@H]2SC1`, the growth inhibition call was “inactive”. For `C[C@@H]1CCCCO[C@H](CN(C)S(=O)(=O)c2cn(C)cn2)[C@H](C)CN([C@@H](C)CO)C(=O)c2cc(NS(=O)(=O)c3ccc(F)cc3)ccc2O1`, the growth inhibition call is “inactive”.

As for `C[C@H](CO)N1C[C@H](C)[C@H](CN(C)C(=O)Nc2ccccc2)OCCCC[C@H](C)Oc2ccc(NC(=O)Nc3ccc(F)cc3)cc2C1=O`, the growth inhibition call is “inactive”. Take `CCCNC(=O)c1cc2c(c(-c3cccc(-c4cccc(F)c4)c3)n1)[C@H](CCO)N([S@@](=O)C(C)(C)C)C2`: the growth inhibition call is “active”.

Take `Cc1noc(C)c1NC(=O)Nc1ccc2c(c1)C(=O)N([C@@H](C)CO)C[C@@H](C)[C@@H](CN(C)C(=O)Nc1ccccc1)OCCCC[C@@H](C)O2`: the growth inhibition call is “inactive”. `CC(C)c1ccc(N2C=Nc3ccc(C(C)C)cc3C2)cc1`: the growth inhibition call was “active”. With `C[C@H](CO)N1C[C@H](C)[C@@H](CN(C)C(=O)Nc2cccc3ccccc23)Oc2ccc(NC(=O)Nc3cccc4ccccc34)cc2CC1=O`, the growth inhibition call was “inactive”.

Regarding `C[C@H](CO)N1C[C@H](C)[C@H](CN(C)C(=O)Cc2cccnc2)Oc2cc(-c3cncnc3)ccc2S1(=O)=O`, the growth inhibition call is “inactive”.
